In PubChem BioAssay (NCATS):
“And” between values parts separate entries of the source, which are not always exact repeats. Equal entries are not always repeated. Inconclusive results are not listed. The source made the active and inactive calls. Calls come from the whole dose curve; as a rule, active = well fitted curve in the direction sought with a large enough effect; inconclusive = small, poorly fitted or top-dose-only effect, or another doubt; inactive = no such curve, though single readings can be large; an effect the other way counts as inactive or inconclusive.

Columns and labels:
MCC-13 = test: qHTS assay to identify novel small-molecules to repurpose for Merkel cell carcinoma treatment (AID 1296009); conditions: MCC and control cell lines, CellTiter-Glo viability, 72 h; series mostly up to 46 µM; note: nearly all actives have a fitted effect of over 60% in size
Procedure, shortened: (§1)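 After compound transfer in DMSO, plates were kept 72 hr at 37 degree celsius. Luminescent ATP signal from CellTiter-Glo served as viability measure, normalized against DMSO and no-cell controls.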

MCC-26 = test: as above; conditions: MCC and control cell lines, CellTiter-Glo viability, 72 h; series mostly up to 46 µM
Procedure, shortened: as §1

MKL-1 = test: as above; conditions: MCC and control cell lines, CellTiter-Glo viability, 72 h; series mostly up to 46 µM
Procedure, shortened: as §1

MKL-2 = test: as above; conditions: MCC and control cell lines, CellTiter-Glo viability, 72 h; series mostly up to 46 µM
Procedure, shortened: as §1

UISO = test: as above; conditions: MCC and control cell lines, CellTiter-Glo viability, 72 h; series mostly up to 46 µM
Procedure, shortened: as §1

WaGa = test: as above; conditions: MCC and control cell lines, CellTiter-Glo viability, 72 h; series mostly up to 46 µM
Procedure, shortened: as §1

C33A = test: Primary qHTS to identify gynecologic anti-cancer compounds using libraries of approved drugs and bioactive compounds (AID 1345084); conditions: Gynecologic cancer cell panel viability, ATPlite luminescence, 48 h; series mostly up to 57.5 µM; note: nearly all actives have a fitted effect of over 55% in size; note: potency is the fitted concentration of half-maximal effect
Procedure, shortened: (§2)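 Five-concentration response, 48 h; readout is ATP-driven luciferase luminescence.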

CAOV3 = test: as above; conditions: Gynecologic cancer cell panel viability, ATPlite luminescence, 48 h; series mostly up to 57.5 µM
Procedure, shortened: as §2

CASKI = test: as above; conditions: Gynecologic cancer cell panel viability, ATPlite luminescence, 48 h; series mostly up to 57.5 µM
Procedure, shortened: as §2

Es-2 = test: as above; conditions: Gynecologic cancer cell panel viability, ATPlite luminescence, 48 h; series mostly up to 57.5 µM
Procedure, shortened: as §2

HeLa = test: as above; conditions: Gynecologic cancer cell panel viability, ATPlite luminescence, 48 h; series mostly up to 57.5 µM
Procedure, shortened: as §2

Hek293T = test: as above; conditions: Gynecologic cancer cell panel viability, ATPlite luminescence, 48 h, control line for the selectivity index; series mostly up to 57.5 µM
Procedure, shortened: as §2

JEG-3 = test: as above; conditions: Gynecologic cancer cell panel viability, ATPlite luminescence, 48 h; series mostly up to 57.5 µM
Procedure, shortened: as §2

PA-1 = test: as above; conditions: Gynecologic cancer cell panel viability, ATPlite luminescence, 48 h; series mostly up to 57.5 µM
Procedure, shortened: as §2

SKOV3 = test: as above; conditions: Gynecologic cancer cell panel viability, ATPlite luminescence, 48 h; series mostly up to 57.5 µM
Procedure, shortened: as §2

Tov-21-G = test: as above; conditions: Gynecologic cancer cell panel viability, ATPlite luminescence, 48 h; series mostly up to 57.5 µM
Procedure, shortened: as §2

Tov112D = test: as above; conditions: Gynecologic cancer cell panel viability, ATPlite luminescence, 48 h; series mostly up to 57.5 µM
Procedure, shortened: as §2

OV90 = test: as above; conditions: Gynecologic cancer cell panel viability, ATPlite luminescence, 48 h; series mostly up to 57.5 µM
Procedure, shortened: as §2

[1] = Drug repurposing screens with cells derived from glioblastoma tumor samples (AID 1345199); conditions: GBM patient neurospheres viability, ATP luminescence, 48 h; note: nearly all actives have a fitted effect of over 40% in size; note: potency is the fitted concentration of half-maximal effect
Procedure, shortened: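 Four patient lines of CD133+ GBM neurospheres were screened at several concentrations; hits were retested in those lines plus three slower-growing GBM lines, using 48-hour treatment and ATP-based viability.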

[2] = at 108 µM (top of the series), tumour line B
[3] = at 108 µM (top of the series), tumour line D
[4] = at 45.9 µM (top of the series), tumour line B
[5] = at 45.9 µM (top of the series), tumour line D
[6] = at 46 µM (top of the series), tumour line A
% is set by controls: 0 for no effect and ±100 for the full control effect.

CCOC(C(=O)OCCN(C)C)(c1ccccc1)c1ccccc1
inactive: Potency (MCC-13) | Potency (MCC-26) | Potency (MKL-1) | Potency (MKL-2) | Potency (UISO) | Potency (WaGa) | Potency (C33A) | Potency (CAOV3) | Potency (CASKI) | Potency (Es-2) | Potency (HeLa) | Potency (Hek293T) | Potency (JEG-3) | Potency (PA-1) | Potency (SKOV3) | Potency (Tov-21-G) | Potency (Tov112D)

c1ccc2nc(N3CCNCC3)ccc2c1
inactive: Potency (MCC-13) | Potency (MCC-26) | Potency (MKL-1) | Potency (MKL-2) | Potency (UISO) | Potency (WaGa) | Potency (C33A) | Potency (CAOV3) | Potency (CASKI) | Potency (Es-2) | Potency (HeLa) | Potency (Hek293T) | Potency (JEG-3) | Potency (PA-1) | Potency (SKOV3) | Potency (Tov-21-G) | Potency (Tov112D)

COc1ccc(OC)c(CC(C)N)c1 (centres undefined)
inactive: Potency (MCC-13) | Potency (MCC-26) | Potency (MKL-1) | Potency (MKL-2) | Potency (UISO) | Potency (WaGa) | Potency (C33A) | Potency (CAOV3) | Potency (CASKI) | Potency (Es-2) | Potency (HeLa) | Potency (Hek293T) | Potency (JEG-3) | Potency (OV90) | Potency (PA-1) | Potency (Tov-21-G) | Potency (Tov112D) | activity, negative = cell killing [1, 2] -6.52% | activity, negative = cell killing [1, 3] -16.6%

CC(C)C(Br)C(=O)NC(N)=O (centres undefined)
inactive: Potency (MCC-13) | Potency (MCC-26) | Potency (MKL-1) | Potency (MKL-2) | Potency (UISO) | Potency (WaGa) | Potency (C33A) | Potency (CAOV3) | Potency (CASKI) | Potency (Es-2) | Potency (HeLa) | Potency (Hek293T) | Potency (JEG-3) | Potency (OV90) | Potency (PA-1) | Potency (SKOV3) | Potency (Tov-21-G) | Potency (Tov112D) | activity, negative = cell killing [1, 4] -3.2% | activity, negative = cell killing [1, 5] -12.7% | activity, negative = cell killing [1, 6] -8.61%

C[C@]12CC[C@H]3[C@@H](CCC4=CC(=O)CC[C@@H]43)[C@@H]1CC[C@@H]2O
active: Potency (HeLa) 2.24 µM | Potency (PA-1) 10 µM
inactive: Potency (MCC-13) | Potency (MCC-26) | Potency (MKL-1) | Potency (MKL-2) | Potency (UISO) | Potency (WaGa) | Potency (C33A) | Potency (CASKI) | Potency (Es-2) | Potency (Hek293T) | Potency (JEG-3) | Potency (OV90) | Potency (SKOV3) | Potency (Tov-21-G) | Potency (Tov112D) | activity, negative = cell killing [1, 4] 2.47% and -10.2%

CC(C)NCC(O)c1ccc(N)c(C#N)c1 (centres undefined)
inactive: Potency (MCC-13) | Potency (MCC-26) | Potency (MKL-1) | Potency (MKL-2) | Potency (UISO) | Potency (WaGa) | Potency (C33A) | Potency (CAOV3) | Potency (CASKI) | Potency (Es-2) | Potency (HeLa) | Potency (Hek293T) | Potency (JEG-3) | Potency (OV90) | Potency (PA-1) | Potency (SKOV3) | Potency (Tov-21-G) | Potency (Tov112D) | activity, negative = cell killing [1, 4] -10.3% | activity, negative = cell killing [1, 5] -5.78% | activity, negative = cell killing [1, 6] -34.1%

CCS(=O)(=O)C(C)(C)S(=O)(=O)CC
inactive: Potency (MCC-13) | Potency (MCC-26) | Potency (MKL-1) | Potency (MKL-2) | Potency (UISO) | Potency (WaGa) | Potency (C33A) | Potency (CASKI) | Potency (Es-2) | Potency (HeLa) | Potency (Hek293T) | Potency (JEG-3) | Potency (OV90) | Potency (PA-1) | Potency (SKOV3) | Potency (Tov-21-G) | Potency (Tov112D) | activity, negative = cell killing [1, 4] -4.87% | activity, negative = cell killing [1, 5] 5.45%

CCOC(=O)NC(O)C(Cl)(Cl)Cl (centres undefined)
inactive: Potency (MCC-13) | Potency (MCC-26) | Potency (MKL-1) | Potency (MKL-2) | Potency (UISO) | Potency (WaGa) | Potency (C33A) | Potency (CAOV3) | Potency (CASKI) | Potency (Es-2) | Potency (HeLa) | Potency (Hek293T) | Potency (JEG-3) | Potency (OV90) | Potency (PA-1) | Potency (SKOV3) | Potency (Tov-21-G) | Potency (Tov112D) | activity, negative = cell killing [1, 4] -7.26% | activity, negative = cell killing [1, 5] -2.34% | activity, negative = cell killing [1, 6] -17.3%

C[C@]12CC[C@H]3[C@@H](CC=C4C[C@@H](O)CC[C@@]43C)[C@@H]1CC[C@@H]2O
inactive: Potency (MCC-13) | Potency (MCC-26) | Potency (MKL-1) | Potency (MKL-2) | Potency (UISO) | Potency (WaGa) | Potency (C33A) | Potency (CAOV3) | Potency (CASKI) | Potency (Es-2) | Potency (HeLa) | Potency (Hek293T) | Potency (JEG-3) | Potency (OV90) | Potency (PA-1) | Potency (SKOV3) | Potency (Tov-21-G) | Potency (Tov112D) | activity, negative = cell killing [1, 4] -14.5%
active: Potency ([1]; tumour line A) 11.2 µM

Cc1c(Cl)c(=O)oc2cc(OP(=O)(OCCCl)OCCCl)ccc12
inactive: Potency (MCC-13) | Potency (MCC-26) | Potency (MKL-1) | Potency (MKL-2) | Potency (UISO) | Potency (WaGa) | Potency (C33A) | Potency (CAOV3) | Potency (CASKI) | Potency (Es-2) | Potency (HeLa) | Potency (Hek293T) | Potency (JEG-3) | Potency (PA-1) | Potency (SKOV3) | Potency (Tov-21-G) | Potency (Tov112D) | activity, negative = cell killing [1, 4] -10.4% | activity, negative = cell killing [1, 5] -23.1%

CC(Cc1ccc2c(c1)OCO2)NO (centres undefined)
inactive: Potency (MCC-13) | Potency (MCC-26) | Potency (MKL-1) | Potency (MKL-2) | Potency (UISO) | Potency (WaGa) | Potency (C33A) | Potency (CAOV3) | Potency (CASKI) | Potency (Es-2) | Potency (HeLa) | Potency (Hek293T) | Potency (JEG-3) | Potency (OV90) | Potency (PA-1) | Potency (SKOV3) | Potency (Tov-21-G) | Potency (Tov112D) | activity, negative = cell killing [1, 2] -8.99% | activity, negative = cell killing [1, 3] -8.83%

CCCCC1C(=O)NC(=O)N(C2CCCCC2)C1=O (centres undefined)
inactive: Potency (MCC-13) | Potency (MCC-26) | Potency (MKL-1) | Potency (MKL-2) | Potency (UISO) | Potency (WaGa) | Potency (C33A) | Potency (CAOV3) | Potency (CASKI) | Potency (Es-2) | Potency (HeLa) | Potency (Hek293T) | Potency (JEG-3) | Potency (OV90) | Potency (PA-1) | Potency (SKOV3) | Potency (Tov-21-G) | Potency (Tov112D) | activity, negative = cell killing [1, 4] 0.883% | activity, negative = cell killing [1, 5] 0.724% | activity, negative = cell killing [1, 6] -28.6%

CCNc1nc(Cl)nc(NCC)n1
inactive: Potency (MCC-13) | Potency (MCC-26) | Potency (MKL-1) | Potency (MKL-2) | Potency (UISO) | Potency (WaGa) | Potency (C33A) | Potency (CAOV3) | Potency (CASKI) | Potency (Es-2) | Potency (HeLa) | Potency (Hek293T) | Potency (JEG-3) | Potency (OV90) | Potency (PA-1) | Potency (SKOV3) | Potency (Tov-21-G) | Potency (Tov112D) | activity, negative = cell killing [1, 4] -2.74% | activity, negative = cell killing [1, 5] -21.4% | activity, negative = cell killing [1, 6] -24.7%
